Where “and” joins values, the source holds several entries; their conditions need not be identical. Equal values may be shown once. Screen size: about 230,000 compounds; about 1,000 (0.43%) were called active. What follows is part of a selection rich in actives, with near analogues and random picks from the rest. A number with no mark means an inactive call. Calls follow the shape of the dose curve; as a rule, active = well fitted inhibition curve with a large enough effect (not every such curve was filed as active); inactive = no such curve, though single readings can be large or run the other way.
% is scaled to controls: 0 for no effect and ±100 for the full control effect; potency is read from the fitted curve at half-maximal effect.

Chain of Guanine nucleotide-binding protein G(i) subunit alpha-1 (Homo sapiens) (P63096 whole entry, looked up): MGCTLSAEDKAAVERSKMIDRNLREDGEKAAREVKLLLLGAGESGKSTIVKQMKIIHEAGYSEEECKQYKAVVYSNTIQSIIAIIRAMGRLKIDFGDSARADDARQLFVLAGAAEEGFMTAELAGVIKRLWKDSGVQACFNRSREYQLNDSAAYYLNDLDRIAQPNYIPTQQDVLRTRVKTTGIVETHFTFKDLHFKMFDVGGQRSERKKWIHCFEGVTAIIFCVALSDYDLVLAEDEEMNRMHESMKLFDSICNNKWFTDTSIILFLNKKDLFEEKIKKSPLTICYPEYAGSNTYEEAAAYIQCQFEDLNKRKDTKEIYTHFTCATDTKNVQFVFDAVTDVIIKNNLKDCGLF

This experiment has as its target Guanine nucleotide-binding protein G(i) subunit alpha-1 (Homo sapiens) (UniProt P63096). The experiment in a line: qHTS Assay for Inhibitors of RGS12 GoLoco Motif Activity (Red Fluorophore). Also: nearly all actives have a fitted effect of over 30% in size. Conditions: Gai1:RGS12 GoLoco peptide FP, rhodamine, 10 min; series mostly up to 61.6 µM; activity, negative = inhibition: at the top concentration. (In qHTS, concentration-response curves come from the screen itself.)
Regarding `Cc1cccc(-n2c(=O)c3c(C)c(C)sc3n(CC(N)=O)c2=O)c1`, the “activity, negative = inhibition” value is -2.7%.

Consider `CN(C)C(=O)c1nc2ccc(Cl)cn2c1CNCc1cccc(OC(F)(F)F)c1`, for which the “activity, negative = inhibition” value is 9.02%.

`OCC(CO)NC1C[C@](O)(CO)[C@@H](O)[C@H](O)[C@H]1O` (stereo not given in full): the “activity, negative = inhibition” value was 4.17%.

Turning to `CCc1ccc(-n2c(SCc3cc(=O)n4cc(Br)ccc4n3)nc3[nH]ncc3c2=O)cc1`, the “activity, negative = inhibition” value was 9%.

With `Cc1csc(-c2coc3cc(O[C@@H]4O[C@H](CO)[C@@H](O)[C@@H](O)[C@H]4O)ccc3c2=O)n1`, the “activity, negative = inhibition” value was 2.68%.

In the case of `CC(C)c1cnc(NC(=O)Cc2ccccc2)s1`, the “activity, negative = inhibition” value is 9.35%.

With `Oc1ccc(CNc2ccccc2O)cc1`, the “activity, negative = inhibition” value is 71.8%.

For `CC(=O)[C@H](C(c1ccccc1)N1CCOCC1)N1CCOCC1` (stereo not given in full), the activity, negative = inhibition is -7.72% [at 14.2 µM].

As to `CC(C)(C)C1CCC(=NNC(=O)c2cc(-c3ccccc3)n[nH]2)CC1` (stereo not given), the “activity, negative = inhibition” value was 10.8%.

Turning to `O=C(CSc1ncnc2c1cnn2CCc1ccccc1)Nc1ccc(F)cc1`, the “activity, negative = inhibition” value was -3.51%.

`CCOC(=O)C1(CC2CCCCO2)CCN(Cc2nc(-c3cccs3)oc2C)CC1` (stereo not given): the “activity, negative = inhibition” value is 7.2%.

In the case of `Cn1nc(C(F)(F)F)cc1C(=O)O`, the “activity, negative = inhibition” value was -5.27%.

For the compound `Cc1cc2nc3c(=O)[nH]c(=O)nc-3n(C[C@H](O)[C@H](O)[C@H](O)CO)c2cc1C`, the Potency was 17.8 µM (active).

In the case of `O=C1OC(c2ccc(Cl)cc2)=N/C1=C\c1cccnc1`, the “activity, negative = inhibition” value was 12%.

Consider `CN(C)CCCCCN(C)Cc1cc2ccccc2o1`, for which the “activity, negative = inhibition” value is 1.21%.

Regarding `CC(O)[C@@H](N)C(=O)O` (stereo not given in full), the “activity, negative = inhibition” value is 0.527%.

Regarding `Cc1ccc(C(=O)N/C(=C/c2ccco2)C(=O)NCCc2c[nH]c3ccccc23)cc1C`, the “activity, negative = inhibition” value is 12.3%.

As to `COc1ncnc2c1N=C1CC(C)(C)CC(N)=C1S2`, the Potency is 25.1 µM (active).

Take `O=P(O)(O)C(O)c1ccc2ccccc2c1` (stereo not given): the “activity, negative = inhibition” value is -0.516%.

On to `O=C(OCc1ccccc1)c1ccc(O)cc1`, for which the “activity, negative = inhibition” value is 9.09%.

Regarding `Cc1ccnc(Nc2nc3ccccc3s2)n1`, the “activity, negative = inhibition” value is 4.81%.

For the compound `CCOC(=O)C1=NO[C@@]2(C=C(Br)C(=O)[C@H]3O[C@H]32)C1`, the “activity, negative = inhibition” value was -2.47%.

Take `CC(Oc1ccc(-c2ccccc2)c(F)c1)c1ccn(S(=O)(=O)c2cccc3ccccc23)n1` (stereo not given): the “activity, negative = inhibition” value is -2.65%.

As to `O=[N+]([O-])c1ccc(N2CCN(CC(O)COc3ccccc3)CC2)cc1` (stereo not given), the “activity, negative = inhibition” value was -3.92%.

On to `CC1=C/C(=N\S(=O)(=O)c2ccccc2)C(C(C)C)=CC1=O`, for which the Potency result was “inactive”.

In the case of `COC(=O)c1nn(-c2cccc(Cl)c2)ccc1=O`, the “activity, negative = inhibition” value was 5.66%.

In the case of `Cn1c(=O)n(Cc2ccco2)c(=N)c2c3c(sc21)CCCC3`, the “activity, negative = inhibition” value is 4.71%.

Consider `Cc1cccc(Br)c1`, for which the “activity, negative = inhibition” value is 0.712%.

Take `COc1ccc(-c2nc(CS(=O)CC(=O)N3CCc4ccccc4C3)c(C)o2)cc1` (stereo not given): the “activity, negative = inhibition” value was 8.47%.

With `Cc1ccc(-c2nc3ccccc3[nH]c2=O)cc1`, the “activity, negative = inhibition” value was 0.424%.

Consider `N#C/C(=C\c1ccc(-c2cccc([N+](=O)[O-])c2)o1)C(=O)NCCN1CCOCC1`, for which the “activity, negative = inhibition” value is 3.44%.

In the case of `Cc1ccc(C2=C/C(=C\c3cccnc3)C(=O)O2)cc1`, the Potency was 0.794 µM (active).

Consider `CN(C)c1nc(=Nc2cccc(Cl)c2)ss1`, for which the “activity, negative = inhibition” value is -0.735%.

Take `Cc1ccc(CN2CCN(/N=C/c3cccnc3)CC2)c(C)c1`: the “activity, negative = inhibition” value is 28.4%.

Consider `COc1ccc2c(-c3ccccc3)cc(SCC(=O)N(C)C3CCS(=O)(=O)C3)nc2c1` (stereo not given), for which the “activity, negative = inhibition” value was -0.0537%.

Turning to `CCOC(=O)N1CCC(N(CCOC)C(=O)Nc2ccc(C)c(C)c2)CC1`, the “activity, negative = inhibition” value was -6.31%.

For the compound `O=C(c1ccncc1)N1CCN(c2ccc3ccccc3n2)CC1`, the Potency entry is “inactive”.

Turning to `O=C1OCCN1C(=O)[C@H]1[C@H](c2ccc(Cl)cc2)C(c2cccc(Cl)c2)=NN1c1ccc(Br)cc1`, the “activity, negative = inhibition” value is 7.07%.

With `CC(=O)OC1C([N+]2(C)CCCCC2)C[C@H]2C3CC[C@H]4C[C@H](OC(C)=O)C([N+]5(C)CCCCC5)CC4(C)C3CCC12C` (stereo not given in full), the “activity, negative = inhibition” value was 4.19%.

Consider `COc1cc(/C=N/NC(=S)Nc2cccnc2)cc(OC)c1O`, for which the Potency entry was “inactive”.

Turning to `C[C@]12CC[C@@H]3c4ccc(O)cc4C[C@@H](CCCCCCCCCS(=O)CCCC(F)(F)C(F)(F)F)C3[C@@H]1CC[C@@H]2O` (stereo not given in full), the “activity, negative = inhibition” value is -1.93%.

As to `CCN1/C(=C/c2ccc3ccc(C)cc3[n+]2CC)Sc2ccccc21`, the Potency was 0.708 µM (active).

For `NC(=O)c1nsc(C(=O)N(CC(=O)NCc2ccc(F)cc2)Cc2ccco2)c1N`, the “activity, negative = inhibition” value is -6.49%.

`COC(=O)c1sc(=S)n(-c2ccccc2)c1N`: the “activity, negative = inhibition” value is -8.96%.

In the case of `O=C(O)/C=C/c1ccc(OCCCF)cc1`, the “activity, negative = inhibition” value was 4.77%.

On to `O=C(Nc1cccc(F)c1)N1CCC2(CC1)CCN(S(=O)(=O)c1ccccc1)CC2`, for which the “activity, negative = inhibition” value was 8.81%.

Consider `COCCOC(=O)c1sc(=S)n(CCOC)c1N`, for which the Potency is 12.6 µM (active).

With `O=C(CSc1nc2ccccc2s1)Nc1ccc(C(=O)O)cc1`, the “activity, negative = inhibition” value was 16.3%.

In the case of `COc1ccc(C)cc1-n1nnnc1SCc1nc2ccccc2c(=O)[nH]1`, the “activity, negative = inhibition” value was 25%.

As for `Cc1ccc(CCCOC(=O)C[N+]2(C)CCCC2)cc1`, the Potency is 7.08 µM (active).

With `CCOC(=O)c1c(N)sc(C(C)=O)c1C`, the “activity, negative = inhibition” value was 5.69%.

Turning to `CC(N)(C(=O)O)c1ccc(-c2nn[nH]n2)cc1` (stereo not given), the “activity, negative = inhibition” value was 3.74%.

Turning to `S=C(Nc1cccc(Br)c1)N1CCn2cccc2C1c1cccnc1` (stereo not given), the “activity, negative = inhibition” value is 5.93%.

In the case of `C=C(C(C)=O)C(O)c1ccc([N+](=O)[O-])cc1` (stereo not given), the “activity, negative = inhibition” value is -2.53%.

With `O=C(c1ccccc1)c1ccc(OCC(O)CN2CCCC2)cc1` (stereo not given), the “activity, negative = inhibition” value is 0.574%.

For `COc1ccc(-c2nc(CS(=O)CC(=O)NCc3cccnc3)c(C)o2)cc1OC` (stereo not given), the “activity, negative = inhibition” value is 7.34%.

As for `O=[N+]([O-])c1cc(S(=O)(=O)CCCN2CCOCC2)ccc1F`, the “activity, negative = inhibition” value is 9.83%.

For `C=C1O[C@@](CO)(n2cnc3c(N)ncnc32)[C@H](O)[C@@H]1O`, the “activity, negative = inhibition” value is 1.48%.

Regarding `Cc1ccccc1C1=N/C(=C/c2cccnc2)C(=O)O1`, the “activity, negative = inhibition” value was 3.85%.

`CC[N+](C)(CC)CCC[n+]1c(-c2ccccc2)c2cc(N)ccc2c2ccc(N)cc21`: the Potency is 4.47 µM (active) and 12.6 µM (active).

In the case of `CCOc1ccc(N=NS(=O)(=O)O)cc1`, the activity, negative = inhibition was -17.6% [at 14.2 µM].

Regarding `NC1CCN(O)C1=O` (stereo not given), the “activity, negative = inhibition” value was 7.53%.

As to `Cc1ccc(-c2csc(NC(=O)Cn3[nH]c(=O)c4ccccc4c3=O)n2)cc1`, the “activity, negative = inhibition” value is 23.6%.

Consider `COC1(C2=NCCN2)COc2ccccc2O1` (stereo not given), for which the “activity, negative = inhibition” value is 7.05%.

On to `CN(C)/C(CN1CCCCC1)=C1\N=C(c2ccccc2)OC1=O`, for which the “activity, negative = inhibition” value was -2.52%.

Turning to `Cc1ccnc(-n2sc3ccccc3c2=O)n1`, the Potency is 14.1 µM (active).

`Cc1ccnc(SCC(N)=O)n1`: the “activity, negative = inhibition” value is 8.28%.

For `CC(O)COc1ccccc1` (stereo not given), the “activity, negative = inhibition” value is 3.23%.

Consider `COc1ccc(-c2nc(CS(=O)CC(=O)NCc3ccccn3)c(C)o2)cc1` (stereo not given), for which the Potency is 14.1 µM (active).

As for `CCOC(=O)c1cnc2[nH]c3ccccc3n2c1=O`, the “activity, negative = inhibition” value is 10.1%.

The values above are taken from PubChem BioAssay AID880 (National Center for Advancing Translational Sciences (NCATS), 2007).
